Assay results taken from PubChem BioAssay (Tox21).
Results filed as inconclusive are left out. Active and inactive are the calls of the source. Unless noted, calls come from the whole dose curve; as a rule, active = well fitted curve in the direction sought with a large enough effect in the repeat runs; inconclusive = weak or mixed curves; inactive = no such curve, though single readings can be large; an effect the other way counts as inactive or inconclusive.

What was measured:
[1] = qHTS assay to identify small molecule antagonists of the thyroid receptor (TR) signaling pathway - cell viability counter screen (AID 743064); note: nearly all actives have a fitted effect of over 50% in size
In short: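 In rat pituitary GH3.TRE-Luc reporter cells co-exposed to compound and 1 nM T3 for 23.5 h, cytotoxicity was assessed with CellTiter-Fluor in the same wells, read by fluorescence.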

[2] = qHTS assay to identify small molecule antagonists of the thyroid receptor (TR) signaling pathway (AID 743065); note: series mostly up to about 70 µM; nearly all actives have a fitted effect of over 55% in size
In short: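 GH3.TRE-Luc rat pituitary cells carrying two TR response elements driving luciferase were plated for 4 h, given compound plus 1 nM T3 (final), and incubated 23.5 h at 37 C. ONE-Glo luminescence measured reporter inhibition; CellTiter-Fluor fluorescence tracked cytotoxicity.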

[3] = tested on: thyroid hormone receptor (rat, GH3 cells); test: qHTS assay to identify small molecule agonists of the thyroid receptor (TR) signaling pathway (AID 743066; calls by dose curve)
[4] = target: Estrogen receptor (Homo sapiens) (UniProt P03372); test: qHTS assay to identify small molecule antagonists of the estrogen receptor alpha (ER-alpha) signaling pathway (AID 743069; active = well fitted curve in the direction sought with a large enough effect in the signal ratio in the repeat runs, not every such curve was filed as active; the % refers to the signal ratio)
In short: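 HEK293 cells stably carrying an ER-alpha-UAS-bla beta-lactamase reporter were pre-cultured overnight in 2% charcoal-stripped FBS medium. Test compounds in DMSO were added together with 17beta-estradiol for 18 hr at 37C. Read-out was fluorescence after 2 hr with LiveBLAzer B/G FRET substrate at room temperature.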

[5] = qHTS assay to identify small molecule antagonists of the estrogen receptor alpha (ER-alpha) signaling pathway - cell viability counter screen (AID 743074; calls by dose curve; note: nearly all actives have a fitted effect of over 45% in size)
[6] = target: Estrogen receptor (Homo sapiens) (UniProt P03372); test: qHTS assay to identify small molecule agonists of the estrogen receptor alpha (ER-alpha) signaling pathway (AID 743075; calls by dose curve)
[7] = target: Estrogen receptor (Homo sapiens) (UniProt P03372); test: qHTS assay to identify small molecule agonists of the estrogen receptor alpha (ER-alpha) signaling pathway using the BG1 cell line (AID 743079); note: nearly all actives have a fitted effect of over 20% in size
[8] = qHTS assay to identify small molecule antagonists of the estrogen receptor alpha (ER-alpha) signaling pathway using the BG1 cell line - cell viability counter screen (AID 743081);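 note: compound given together with 17beta-estradiol as the ER stimulus; series mostly up to about 70 µM; nearly all actives have a fitted effect of over 45% in size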
Aromatase (Homo sapiens) = Aromatase (Homo sapiens) (UniProt P11511); test: qHTS assay to identify aromatase inhibitors (AID 743083); note: series mostly up to about 70 µM; nearly all actives have a fitted effect of over 55% in size
[9] = qHTS assay to identify aromatase inhibitors - cell viability counter screen (AID 743084);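 note: cells stimulated with testosterone during compound exposure; nearly all actives have a fitted effect of over 55% in size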
[10] = target: Aryl hydrocarbon receptor (Homo sapiens) (UniProt P35869); test: qHTS assay to identify small molecule that activate the aryl hydrocarbon receptor (AhR) signaling pathway (AID 743085);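 note: HG2L7.5c1 human HepG2 liver cells with stably integrated DRE-driven firefly reporter; series mostly up to about 70 µM; nearly all actives have a fitted effect of over 15% in size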
In short: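 AhR agonist activity is inferred from enhanced light output of a DRE-controlled firefly luciferase reporter in HepG2 cells, measured with ONE-Glo following 24 h treatment at 37C.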

[11] = qHTS assay to identify small molecule that activate the aryl hydrocarbon receptor (AhR) signaling pathway - cell viability counter screen (AID 743086);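 note: HepG2 liver cells carrying the AhR DRE luciferase reporter; series mostly up to about 70 µM; nearly all actives have a fitted effect of over 45% in size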
In short: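 HepG2-AhR-luc (HG2L7.5c1) cells, 4000/well, were preincubated 5 h at 37C, exposed to compound in qHTS format for 24 hr at 37C, then given CellTiter-Fluor for 30 min; viability was read as fluorescence in the reporter wells.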

[12] = target: Peroxisome proliferator-activated receptor gamma (Homo sapiens) (UniProt P37231); test: qHTS assay to identify small molecule agonists of the peroxisome proliferator-activated receptor gamma (PPARg) signaling pathway (AID 743094; active = well fitted activation curve with a large enough effect in the signal ratio in the repeat runs, not every such curve was filed as active; the % refers to the signal ratio)
In short: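 Compounds dissolved in DMSO were added to PPARg UAS-bla HEK293H cells for 17 h at 37C, and reporter expression was quantified by fluorescence intensity after 1 h with LiveBLAzer B/G FRET substrate.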

[13] = qHTS assay to identify small molecule antagonists of the peroxisome proliferator-activated receptor gamma (PPARg) signaling pathway - cell viability counter screen (AID 743194); note: nearly all actives have a fitted effect of over 55% in size
In short: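 PPARg-UAS-bla HEK293H cells were plated, rested 5 h at 37 C, then treated with compounds plus rosiglitazone (50 nM final) for 17 h at 37 C; viability was then read by CellTiter-Glo luminescence after 30 min at room temperature.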

[14] = qHTS assay for small molecule agonists of the antioxidant response element (ARE) signaling pathway (AID 743202; active = well fitted activation curve with a large enough effect in the signal ratio in the repeat runs, not every such curve was filed as active; the % refers to the signal ratio)
In short: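 Read-out: LiveBLAzer B/G FRET substrate fluorescence after 2 h at room temperature, following 16 h compound treatment at 37 C of HepG2 cells carrying an ARE-driven beta-lactamase reporter.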

[15] = qHTS assay for small molecule agonists of the antioxidant response element (ARE) signaling pathway - cell viability counter screen (AID 743203; calls by dose curve; note: nearly all actives have a fitted effect of over 55% in size)
In short: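 Following 16 hrs of compound treatment at 37C, HepG2 cells with an ARE-controlled beta-lactamase gene were lysed with CellTiter-Glo. Luminescence was read after 30 min at room temperature.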

[16] = qHTS assay for small molecule activators of the heat shock response signaling pathway - cell viability counter screen (AID 743209); note: nearly all actives have a fitted effect of over 50% in size
In short: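 Readout: CellTiter-Glo luminescence, 30 min at room temperature. System: HSE-bla HeLa cells, 1500/well, plated overnight. Treatment: compounds in DMSO, 5 h at 37 C.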

[17] = qHTS assay for small molecule activators of the heat shock response signaling pathway (AID 743210; active = well fitted activation curve with a large enough effect in the signal ratio in the repeat runs, with a control signal flat, not every such curve was filed as active; the % refers to the signal ratio; note: series mostly up to about 63 µM)
In short: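 HSE-bla HeLa cells (beta-lactamase reporter under heat shock response elements) were exposed to compounds for 5 h at 37 C, then loaded with LiveBLAzer B/G FRET substrate for 2.5 h at room temperature before fluorescence reading.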

[18] = target: Peroxisome proliferator-activated receptor gamma (Homo sapiens) (UniProt P37231); test: qHTS assay to identify small molecule antagonists of the peroxisome proliferator-activated receptor gamma (PPARg) signaling pathway (AID 743191; calls by dose curve; note: series mostly up to about 63 µM; nearly all actives have a fitted effect of over 30% in size)
In short: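 GeneBLAzer PPARg UAS-bla HEK293H cells carrying a UAS-driven beta-lactamase reporter were plated at 3000 cells/well, preincubated 5 h at 37C, then given compound for 17 h at 37C; LiveBLAzer B/G FRET substrate was read after 1 h at room temperature.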

[19] = qHTS assay to identify small molecule antagonists of the estrogen receptor alpha (ER-alpha) signaling pathway using the BG1 cell line (AID 743080; calls by dose curve;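 note: BG1 cells stimulated with 17beta-estradiol alongside compound; series mostly up to about 70 µM; nearly all actives have a fitted effect of over 25% in size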)
In short: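 BG1-Luc-4E2 cells (endogenous full-length ER-alpha, 4xERE luciferase) hormone-starved 5 days in charcoal-stripped FBS, plated 4,000/well for 24 h, then compound plus 17beta-estradiol for 21.5 h at 37 C; ONE-Glo luminescence read.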

Measured: Potency

Aryl hydrocarbon receptor (Homo sapiens), sequence (P35869 whole entry, looked up): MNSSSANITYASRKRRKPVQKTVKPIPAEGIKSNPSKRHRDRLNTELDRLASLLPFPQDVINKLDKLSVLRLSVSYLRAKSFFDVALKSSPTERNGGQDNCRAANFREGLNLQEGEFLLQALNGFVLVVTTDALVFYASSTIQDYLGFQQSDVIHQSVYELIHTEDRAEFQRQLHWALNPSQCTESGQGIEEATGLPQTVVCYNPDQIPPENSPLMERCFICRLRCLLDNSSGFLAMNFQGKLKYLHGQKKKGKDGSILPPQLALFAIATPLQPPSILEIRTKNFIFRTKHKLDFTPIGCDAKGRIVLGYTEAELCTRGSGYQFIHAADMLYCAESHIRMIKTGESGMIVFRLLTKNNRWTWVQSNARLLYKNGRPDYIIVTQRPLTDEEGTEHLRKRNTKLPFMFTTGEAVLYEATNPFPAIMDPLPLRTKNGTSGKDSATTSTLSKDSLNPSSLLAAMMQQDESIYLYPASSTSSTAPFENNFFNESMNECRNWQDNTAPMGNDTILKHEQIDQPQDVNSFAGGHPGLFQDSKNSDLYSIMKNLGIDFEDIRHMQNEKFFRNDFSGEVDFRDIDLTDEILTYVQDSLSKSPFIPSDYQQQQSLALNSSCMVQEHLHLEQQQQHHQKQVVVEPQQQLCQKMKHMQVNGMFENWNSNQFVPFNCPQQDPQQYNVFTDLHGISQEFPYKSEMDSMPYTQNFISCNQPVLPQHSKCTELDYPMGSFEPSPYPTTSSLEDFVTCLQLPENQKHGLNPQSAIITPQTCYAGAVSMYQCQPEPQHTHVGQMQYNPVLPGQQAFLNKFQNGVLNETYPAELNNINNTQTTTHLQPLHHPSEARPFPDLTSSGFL
Peroxisome proliferator-activated receptor gamma (Homo sapiens), sequence (P37231 whole entry, looked up): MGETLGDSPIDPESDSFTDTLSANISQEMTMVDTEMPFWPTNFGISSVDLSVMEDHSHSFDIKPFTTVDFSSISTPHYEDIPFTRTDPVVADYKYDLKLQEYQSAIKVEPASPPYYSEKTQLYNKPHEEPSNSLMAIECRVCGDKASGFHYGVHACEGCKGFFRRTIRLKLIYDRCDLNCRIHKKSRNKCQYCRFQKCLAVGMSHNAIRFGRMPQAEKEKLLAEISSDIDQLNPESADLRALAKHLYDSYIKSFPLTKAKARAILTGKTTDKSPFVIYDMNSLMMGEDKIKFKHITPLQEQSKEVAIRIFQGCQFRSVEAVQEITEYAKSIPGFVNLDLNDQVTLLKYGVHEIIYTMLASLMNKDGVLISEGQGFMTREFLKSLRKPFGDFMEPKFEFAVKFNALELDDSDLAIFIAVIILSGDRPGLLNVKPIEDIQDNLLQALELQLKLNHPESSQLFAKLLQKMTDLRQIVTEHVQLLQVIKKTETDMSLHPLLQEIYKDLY
Estrogen receptor (Homo sapiens), sequence (P03372 whole entry, looked up): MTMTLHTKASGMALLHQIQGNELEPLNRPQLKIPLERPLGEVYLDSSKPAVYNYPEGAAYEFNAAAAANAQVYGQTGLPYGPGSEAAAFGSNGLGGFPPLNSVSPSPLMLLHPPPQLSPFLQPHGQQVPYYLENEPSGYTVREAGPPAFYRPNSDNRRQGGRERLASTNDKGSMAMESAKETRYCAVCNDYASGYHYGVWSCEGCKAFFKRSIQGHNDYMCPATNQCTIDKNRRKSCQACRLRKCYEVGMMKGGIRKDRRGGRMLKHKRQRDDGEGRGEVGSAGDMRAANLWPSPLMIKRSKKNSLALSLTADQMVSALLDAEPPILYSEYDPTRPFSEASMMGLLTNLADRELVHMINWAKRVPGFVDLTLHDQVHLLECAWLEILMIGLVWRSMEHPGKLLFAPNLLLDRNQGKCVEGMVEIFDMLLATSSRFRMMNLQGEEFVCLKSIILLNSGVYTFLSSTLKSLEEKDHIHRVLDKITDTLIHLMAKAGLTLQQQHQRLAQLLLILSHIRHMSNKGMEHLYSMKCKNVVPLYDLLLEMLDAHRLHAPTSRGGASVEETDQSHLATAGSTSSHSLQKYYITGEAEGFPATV
Aromatase (Homo sapiens), sequence (P11511 whole entry, looked up): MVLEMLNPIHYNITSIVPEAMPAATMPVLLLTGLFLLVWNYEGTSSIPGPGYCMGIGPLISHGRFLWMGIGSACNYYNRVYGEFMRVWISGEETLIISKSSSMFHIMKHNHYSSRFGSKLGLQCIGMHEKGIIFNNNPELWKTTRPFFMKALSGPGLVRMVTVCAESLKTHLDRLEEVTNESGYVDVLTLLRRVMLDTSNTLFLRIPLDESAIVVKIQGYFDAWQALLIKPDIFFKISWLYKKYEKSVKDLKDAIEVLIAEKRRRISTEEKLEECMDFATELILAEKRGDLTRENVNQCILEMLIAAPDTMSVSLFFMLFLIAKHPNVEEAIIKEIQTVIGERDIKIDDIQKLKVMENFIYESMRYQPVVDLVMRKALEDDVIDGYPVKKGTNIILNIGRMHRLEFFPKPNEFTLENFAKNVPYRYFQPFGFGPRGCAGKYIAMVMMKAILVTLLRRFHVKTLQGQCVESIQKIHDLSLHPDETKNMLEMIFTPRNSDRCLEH

ClC(Cl)(Br)Br
not listed: [18] | [19]
inactive: all other assays above

CCOC(C)(C)C
not listed: [12] | [13] | [14] | [18] | [19]
inactive: all other assays above

O=C1CCCCCCCCCCCN1
not listed: [12] | [18] | [19]
inactive: all other assays above

Cc1cc(O)cc2c1O[C@](C)(CCC[C@H](C)CCC[C@H](C)CCCC(C)C)CC2
not listed: [10] | [13] | [18] | [19]
inactive: all other assays above

CCC(=O)OC(C)c1ccccc1 (stereo unspecified)
not listed: [12] | [19]
inactive: all other assays above

CCCc1cc(C(N)=S)ccn1
not listed: [19]
inactive: all other assays above

OCCOc1ccc(OCCO)cc1
not listed: [19]
inactive: all other assays above

CCOC(=O)CCC(C)=O
not listed: [7] | [18]
inactive: all other assays above

C=C(C)C(=O)OCCCCCCCC(C)C
not listed: [15] | [18] | [19]
inactive: all other assays above

CC(=O)c1ccccc1O
not listed: [5] | [18]
inactive: all other assays above

O=C1CCCN1C1CCCCC1
not listed: [13] | [14] | [18] | [19]
inactive: all other assays above

O=c1n(CCO)c(=O)n(CCO)c(=O)n1CCO
not listed: [12] | [14] | [19]
inactive: all other assays above

Cc1ccc(C#N)cc1
not listed: [14] | [18] | [19]
inactive: all other assays above

CC(C)(O)C#CC(C)(C)O
not listed: [18] | [19]
inactive: all other assays above

Cc1c(NC(C)C)c(=O)n(-c2ccccc2)n1C
not listed: [5] | [18]
inactive: all other assays above

CN1C(=O)N(C)C(O)C1O (stereo unspecified)
not listed: [17] | [19]
inactive: all other assays above

CC(C[N+](C)(C)C)OC(N)=O (stereo unspecified)
not listed: [13] | [18] | [19]
inactive: all other assays above
